# A selection: hits, their analogues and other compounds. The true share with any hit is near 2.4%.
# SENP6 inh = SENP6 protease inhibition | Recombinant SENP6 catalytic domain, aminoluciferin luminescence | AID 2599 | inhibition, % at 10 µM | hit rate 1.8% among 330,000 | Q9GZR1;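 active means inhibition above about 50% at the single tested dose, limit read from the data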;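 further: plate controls were DMSO wells with enzyme for no effect and DMSO wells lacking enzyme for full effect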
# Target sequence (Q9GZR1 628-1112 limits assumed): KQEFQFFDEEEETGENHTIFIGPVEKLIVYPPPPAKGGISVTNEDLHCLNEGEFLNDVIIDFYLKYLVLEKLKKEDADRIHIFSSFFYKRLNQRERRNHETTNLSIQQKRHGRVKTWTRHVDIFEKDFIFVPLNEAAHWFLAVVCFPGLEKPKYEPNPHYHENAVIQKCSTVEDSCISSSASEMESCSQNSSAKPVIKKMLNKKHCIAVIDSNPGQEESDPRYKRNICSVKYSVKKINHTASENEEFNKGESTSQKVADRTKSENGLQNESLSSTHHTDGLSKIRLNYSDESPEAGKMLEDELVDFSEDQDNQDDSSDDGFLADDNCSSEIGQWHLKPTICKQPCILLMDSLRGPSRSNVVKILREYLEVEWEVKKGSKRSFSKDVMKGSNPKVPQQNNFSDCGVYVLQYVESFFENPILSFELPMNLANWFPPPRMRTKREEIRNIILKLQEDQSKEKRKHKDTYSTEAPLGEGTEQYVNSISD
# Platelet DG rel = modulates dense granule release in human platelets. human platelet-rich plasma, SFLLRN dense granule ATP release, luminescence. inhibition, %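 (compounds screened at 7.5 µM in platelet-rich plasma)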. hit rate 0.22% among 300,000. AID 1663;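 active means mean replicate score, as percent of positive control, at or above 50; inconclusive means mean below 50 but at least one replicate at or above 50; inactive means mean and every replicate below 50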
# SENP8 block-1 = SENP8 (human) protease inhibition; recombinant SENP8, Nedd8 substrate fluorescence; AID 602440; inhibition, % at 20 µM; hit rate 0.64% among 360,000; Q96LD8; in the data active means inhibition mostly above about 40%, no sharp cut-off; inactive means mostly below about 27%
# SENP8 block-2 = inhibitors of human SENP8 protease; hit rate 1.2% among 330,000; inhibition, % at 10 µM; Q96LD8; purified SENP8, Z-RLRGG-aminoluciferin cleavage, luminescence; in the data active means inhibition above about 50%
# SENP7 block = inhibitors of human SENP7 protease; Q9BQF6; recombinant SENP7, Z-RLRGG-aminoluciferin luminescence, 40 min; inhibition, % at 5 µM; hit rate 1.5% among 330,000;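 active means inhibition above about 50% at the single test dose, limit read from the data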;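 further: plate controls were DMSO with enzyme for no effect and no enzyme buffer wells for full effect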
# SENP8 inh conf = SENP8 (human) inhibition, single concentration confirmation | purified SENP8, Nedd8-AMC/pro-Nedd8 cleavage fluorescence, 30 min | hit rate 15% among 1,400 | shares compounds with SENP8 block-1 | inhibition, % at 25 µM; in the data active means inhibition mostly above about 39%, no sharp cut-off; inactive means mostly below about 34%
# The depositor's hits bear a star; ? = inconclusive; nt = not tested or not shown.
SMILES,SENP6 inh,Platelet DG rel,SENP8 block-1,SENP8 block-2,SENP7 block,SENP8 inh conf
CC1CCCCN1S(=O)(=O)c1ccc2[nH]c(=O)cc(C(=O)NCCCN3CCCCCC3)c2c1 (configuration not stated),3,5,-14,-4,-6,nt
CCC(=O)N1CCN(c2ccc(NC(=O)c3ccc([N+](=O)[O-])o3)cc2)CC1,nt,5,43*,nt,nt,26
Cc1ccc(NC(=O)CN2CCc3cc4c(cc3C2)OCCCO4)cc1,12,-10,43*,10,6,4
CC(=O)NC(Cc1cccc(F)c1)C(=O)NC1CCN(C(=O)c2ccc(C)cc2)CC1 (configuration not stated),-3,8,9,3,-2,nt
Cc1cc(Nc2ccccc2)c2c([N+](=O)[O-])cc(C)c(C)c2n1,7,1,45*,4,6,2
O=C(N/N=C\c1ccc([N+](=O)[O-])o1)c1cncc(Br)c1,11,2,66*,14,4,24
CC(C)CC(=O)NC(=S)Nc1ccccc1N1CCCC1,27,-3,59*,10,7,41
COc1ccc(-c2nc(-c3ccccc3OC)no2)cc1OC,33,-7,40*,7,9,29
COC(=O)c1ccccc1-c1ccc(C(c2c(C)[nH][nH]c2=O)c2c(C)[nH][nH]c2=O)o1,27,-2,50*,20,12,42*
O=[N+]([O-])c1ccc(CNc2ccc(Cl)cc2)s1,19,-7,42*,-1,27,13
COC(=O)CSc1nnc(CNc2ccc(OC)cc2)n1C,-9,-7,69*,-1,-4,0
CCN(CC)c1ccc(N=Cc2ccc([N+](=O)[O-])o2)cc1,6,5,24,-10,19,nt
COc1ccccc1CNC(=O)[C@H](C)NC(=O)C1CCN(C(=O)[C@@H]2CCCN2C(=O)OC(C)(C)C)CC1,1,-2,45*,8,-1,14
Cc1cc(-c2csc(N)n2)c(C)n1C,0,-1,43*,6,9,16
Cc1csc(NC(=O)c2ccccc2C(=O)O)n1,-2,1,8,-29,-2,nt
Cc1ccc(Nc2nc(N)c([N+](=O)[O-])c(N3CCOCC3)n2)cc1C,-19,2,41*,-4,3,15
Cc1ccc(-c2nnc(-c3ccncc3)n2-c2ccc(C)cc2)cc1,6,-2,62*,5,7,9
CCN(CC)CCn1c(NS(=O)(=O)c2ccc(Cl)cc2)nc2ccccc21,-6,4,16,-2,2,nt
CC1(C)CC2(CCO1)C(Nc1ccccc1)=NC(=S)N2CC(N)=O (configuration not stated),-7,5,45*,1,-3,12
CC(=O)C1=C(C)OC2(O)c3ccccc3C(=O)C12O (configuration not stated),37,18,88*,23,43,95*
Cc1nc2nc(-c3cccs3)cn2nc1C,-3,6,-367,-9,-7,nt
CC1CC(=O)Nc2cc([N+](=O)[O-])ccc2N1 (configuration not stated),-8,0,44*,1,3,30
O=C(c1cccc2ccccc12)N1CCN(c2ccc([N+](=O)[O-])c(NCc3ccco3)c2)CC1,-9,0,42*,-3,1,10
Cn1c(=O)n(C)c2cc(NC(=O)COc3ccc(Cl)cc3)ccc21,-4,3,8,-15,-6,nt
COc1ccc([C@@H]2C[C@H]3[C@@H](CN2S(=O)(=O)c2ccccc2)C(=O)C[C@@H](c2cccc4ccccc24)N3S(=O)(=O)c2ccc(C)cc2)cc1,nt,nt,5,nt,nt,nt
SMILES,SENP6 inh,Platelet DG rel,SENP8 block-1,SENP8 block-2,SENP7 block,SENP8 inh conf
COc1ccc(O)c(C(c2c(C)[nH][nH]c2=O)c2c(C)[nH][nH]c2=O)c1,15,-1,76*,11,4,47*
C/C(=N\Nc1ccc(S(=O)(=O)Nc2ccccc2)cc1[N+](=O)[O-])c1ccc(N2CCOCC2)cc1,0,-1,44*,8,7,15
CCn1c(SCC(=O)N2CC(C)OC(C)C2)nc2c([nH]c3ccccc32)c1=O (configuration not stated),5,-10,-17,4,-12,nt
O=C(Nc1ccccn1)c1ccc(C(=O)Nc2ccccn2)cc1,13,11,8,-10,4,nt
Nc1nc(NCCOCCO)nc(NC2CCCCC2)c1[N+](=O)[O-],0,-3,47*,-1,0,-1
NC(=O)C1C2CCC(C2)C1C(N)=O (configuration not stated),nt,nt,19,nt,nt,nt
O=C(Nc1cc(F)ccc1F)C1CCN(S(=O)(=O)c2cccc3nonc23)CC1,-8,-4,14,3,3,nt
CCc1c(C)nc(SCC(=O)N2CCCCC2CC)[nH]c1=O (configuration not stated),1,5,29,5,1,nt
CCN1CCSc2ccc(C(=O)NCc3ccccc3F)cc21,4,11,-471,-3,-4,nt
O=C(N/N=C/c1ccc([N+](=O)[O-])o1)c1ccncc1,11,4,54*,-2,-9,28
O=C1CC(N(O)c2ccccc2)C(=O)N1c1cc(Cl)cc(Cl)c1 (configuration not stated),-6,-10,44*,-11,-1,17
CCOc1ccc(-c2cccc(NC(=O)c3ccco3)c2)nn1,-10,-2,3,-9,-8,nt
COc1cc(C(c2c(C)[nH][nH]c2=O)c2c(C)[nH][nH]c2=O)ccc1OS(=O)(=O)c1ccccc1,-4,-9,42*,-1,1,13
O=C(CN1CCCC1)N1c2ccccc2C=Cc2ccccc21,-1,0,-3,-1,-1,nt
COc1ccc(-c2noc(-c3ccccc3-c3ccccc3)n2)cc1,-6,-2,19,1,-4,nt
Cc1nn(Cc2ccc(Cl)cc2Cl)c(C)c1NC(=O)Cn1nc([N+](=O)[O-])c(Cl)c1C,-2,-6,54*,-2,6,8
C=CCNc1nc2ccccc2c(=O)[nH]1,10,8,-324,-1,-4,nt
CC1CCCN(c2ccc(C(=O)Nc3ccc4c(c3)OCO4)cc2[N+](=O)[O-])C1 (configuration not stated),-5,-7,43*,-1,7,22
CC(C)c1cccc(C(C)C)c1OCCCCCN1CCOCC1,-1,3,7,7,4,nt
CC(=O)Nc1ccc(S(=O)(=O)NC2=C(N3CCN(C)CC3)C(=O)c3ccccc3C2=O)cc1,34,1,24,19,23,nt
O=C(Nc1ccc(N2CCCC2)cc1)c1ccc([N+](=O)[O-])cc1Cl,-15,-2,43*,-4,-7,16
O=C1CN(C(=O)COC(=O)c2cccs2)c2ccccc2N1,-2,nt,-12,-4,2,nt
CCc1ccccc1NC(=O)CN(C)C(=O)COC(=O)c1ccccc1Cl,0,nt,12,3,-1,nt
CCOC(=O)c1ccc(NCCc2ccc(OC)c(OC)c2)c(N)c1,24,0,-318,2,-5,nt

# High-throughput results deposited in PubChem by several laboratories.
